# Experimental data as given in PubChem BioAssay AID1259412 (Laboratorio de Genomica e Expressao (LGE), UNICAMP, 2018).
# Activity calls are given as the source filed them. No rule for the calls is given here.
# How the values were obtained:
# [1] = alternative oxidase inhibition and growth effect – profiling panel (AID 1259412); details: AOX-dependent respiration, at 500 µM; for growth (% of control): O2 uptake, measured here: growth; for O2 uptake (% of control): measured here: O2 uptake, control condition (no AOX);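 as to growth (% of control): growth monitored over 72 h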
# [2] = test system: alternative oxidase (AOX); assay: as above; details: AOX-dependent respiration, at 500 µM, stronger effect = lower value
# [3] = AOX-dependent treatment condition, stronger effect = lower value
SMILES,"growth (% of control) [1, 3] [%]",growth (% of control) ([1]; control condition) [%],O2 uptake (% of control) ([1]; stronger effect = lower value) [%],O2 uptake (% of control) [2]
Cc1cccc(C(=O)Nc2ccccc2C(N)=O)c1,74.2,73.9,92.4,60.2% (active)
O=C(Nc1cccc(I)c1)c1cccc(F)c1,67.2,97.5,77.3,21.9% (active)
COc1cccc(C(=O)Nc2cccc(C(F)(F)F)c2)c1,11.8,57.4,90.2,37.6% (active)
COc1cccc(C(=O)Nc2ccc(N3CCOCC3)cc2)c1,86.1,86.6,102,92.3%
Cc1cccc(C(=O)Nc2cccc(I)c2)c1,61.9,110,93.2,13.3% (active)
O=C(Nc1cccc(Br)c1)c1ccccc1I,57.8,98.8,81,10.4% (active)
O=C(Nc1cccc(C(F)(F)F)c1)c1cccc(Br)c1,58.1,99.1,80.2,22.3% (active)
O=C(Nc1cccc(I)c1)c1cccc(Cl)c1,63.1,82.8,88.3,13.2% (active)
NC(=O)c1ccccc1NC(=O)c1cccc(F)c1,88.1,94.5,85.1,81% (inactive)
N#Cc1cccc(C(=O)Nc2cccc(C(F)(F)F)c2)c1,49.7,90.1,89.3,28.9% (active)
COc1cc(NC(=O)c2ccccc2I)cc(OC)c1OC,91.6,90.9,92.4,80% (active)
Cc1cccc(C(=O)Nc2cccc(F)c2)c1,0.51,43.4,87.8,30.7% (active)
O=C(NCc1ccc2c(c1)OCO2)c1ccccc1,56.1,65.8,99.1,38.6% (active)
O=C(Nc1ccc(N2CCOCC2)cc1)c1ccccc1I,86.7,96.2,86.1,59.6% (active)
Cc1cccc(C(=O)Nc2cccc(C(F)(F)F)c2)c1,54.5,88.4,101,15.2% (active)
COc1cccc(C(=O)Nc2ccccc2)c1,43.8,60.4,95.1,57.1% (active)
O=C(Nc1cccc(I)c1)c1ccccc1I,112,94.8,84,13.1% (active)
N#Cc1cccc(C(=O)Nc2cccc([N+](=O)[O-])c2)c1,91.7,101,110,98.7%
O=C(Nc1cccc(I)c1)c1cccc(I)c1,87.3,90.6,96.7,25.1% (active)
O=C(Nc1cccc(F)c1)c1cccc(F)c1,23,78.7,103,52.3% (active)

SMILES,"growth (% of control) [1, 3] [%]",growth (% of control) ([1]; control condition) [%],O2 uptake (% of control) ([1]; stronger effect = lower value) [%],O2 uptake (% of control) [2]
O=C(Nc1ccc(-n2ccnc2)cc1)c1cccc(Br)c1,44.9,75.3,84.4,72.6% (active)
Nc1cccc(S(=O)(=O)c2cccc(NC(=O)c3ccccc3)c2)c1,93.3,84.2,112,98.2% (inactive)
COc1cccc(C(=O)Nc2cccc(Br)c2)c1,51.9,92,85.8,27.5% (active)
O=C(Nc1cccc(Br)c1)c1cccc(Cl)c1,65.4,91.3,95.9,12% (active)
COc1cccc(C(=O)Nc2cccc(NC(=O)c3cccc(OC)c3)c2)c1,95.4,96.8,102,79.2% (inactive)
O=C(Nc1cccc(F)c1)c1cccc(Cl)c1,3.11,70.3,77.2,34.1% (active)
N#Cc1cccc(C(=O)Nc2cccc(Br)c2)c1,62.4,89.7,82.6,21.3% (active)
COc1cccc(C(=O)Nc2cc(OC)c(OC)c(OC)c2)c1,104,89,101,77.6% (inactive)
N#Cc1cccc(C(=O)NCc2ccc3c(c2)OCO3)c1,79.6,79.7,103,66.1% (active)
O=C(Nc1cccc(NC(=O)c2cccc(Br)c2)c1)c1cccc(Br)c1,77.6,95.3,105,66.5% (active)
O=C(Nc1cccc(I)c1)c1cccc(Br)c1,88.2,103,92,14.3% (active)
O=C(NCc1ccc2c(c1)OCO2)c1cccc(Cl)c1,55.3,72,101,14.2% (active)
O=C(Nc1cccc(C(F)(F)F)c1)c1ccccc1I,14.6,92,79.2,14.3% (active)
N#Cc1cccc(C(=O)Nc2cccc(I)c2)c1,103,117,87.8,32.6% (active)
COc1cccc(C(=O)Nc2cccc(Cl)c2)c1,0,33,76.3,33.2% (active)
COc1cccc(C(=O)Nc2cccc([N+](=O)[O-])c2)c1,63.7,109,91.5,31.9% (active)
N#Cc1cccc(C(=O)Nc2cccc(NC(=O)c3cccc(C#N)c3)c2)c1,91.4,132,107,95.1%
O=C(Nc1ccccc1)c1cccc(I)c1,67.8,86.4,87.7,21.9% (active)
COc1cccc(C(=O)Nc2cccc(F)c2)c1,7.84,32.6,79.2,44.5% (active)
